BCR signal inh – inhibitors of chronic active B-cell receptor signaling | Potency, µM (top dose mostly 46.1 µM), inactives show at the top dose activity change, negative = inhibition, actives largely listed as inhibitors | 340,000 compounds, 0.05% hits | ABC-DLBCL IkBa-CBG/CBR reporter, luminescence ratio, 4 h | AID 493014; active = well fitted inhibition curve with a large enough effect in the signal ratio, with a control signal flat, not every such curve was filed as active; inconclusive = small, poorly fitted or top-dose-only effect, or effect the other way, or a change in a side signal; the % refers to the signal ratio;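 note: potency is the fitted concentration of half-maximal effect; plate controls were basal doxycycline-induced cells for no effect and cells given 10 µM MG132 for full effect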
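TMD8 human ABC-DLBCL cells with doxycycline-inducible IκBα–green luciferase fusion and unfused red luciferase, in 0.5% FBS medium; compounds up to 46 uM, 4 h at 37C. Green/red luminescence ratio, filter-overlap corrected, fitted to concentration-response curves.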
D3 antag – antagonists of human D3 dopamine receptor | AID 652054 | 360,000 compounds, 2.5% hits | max response, negative = inhibition, % | D3R cells, DiscoveRx beta-arrestin luminescence, antagonist mode; hits give low values; in the data active = max response below about -50%; inconclusive = no clear call, values can overlap the other calls; note: % is set by controls: 0 for no effect and ±100 for the full control effect
Target sequence (P35462 whole entry, looked up): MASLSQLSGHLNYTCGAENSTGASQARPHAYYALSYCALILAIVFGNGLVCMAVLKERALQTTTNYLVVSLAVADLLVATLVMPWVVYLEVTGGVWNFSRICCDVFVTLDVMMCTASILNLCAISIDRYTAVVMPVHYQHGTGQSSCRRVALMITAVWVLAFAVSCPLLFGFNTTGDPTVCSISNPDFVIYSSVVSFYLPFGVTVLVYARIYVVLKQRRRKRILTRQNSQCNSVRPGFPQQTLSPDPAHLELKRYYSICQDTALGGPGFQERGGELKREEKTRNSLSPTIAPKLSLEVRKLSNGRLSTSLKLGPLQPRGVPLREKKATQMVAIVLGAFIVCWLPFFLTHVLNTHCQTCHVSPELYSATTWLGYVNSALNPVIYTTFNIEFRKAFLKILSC
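Cells plated overnight at 1500 cells/well, then exposed to library compounds with dopamine controls for 90 minutes at 37 degrees C. DiscoveRx reagent added for 30–60 minutes at room temperature; luminescence read, quantitative HTS format.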
D1 antagonist – human D1 dopamine receptor antagonism. P21728. HEK293 TREx D1 cells, calcium flux, dopamine EC80; hits give low values. activity change, negative = inhibition, % at 10 µM. 360,000 compounds, 3.2% hits; in the data active = activity change below about -30%; note: % is set by controls: 0 for no effect and ±100 for the full control effect
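Compound effects on dopamine-evoked calcium signalling were measured in tetracycline-induced HEK293 Trex D1 cells. Dopamine at EC80 followed a 180 s compound pre-read, and fluorescence was tracked kinetically for 180 s more.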
D1 agonist – agonists of human D1 dopamine receptor | HEK293 T-REx D1 cells, calcium flux, agonist mode | activation, % at 2 µM | 360,000 compounds, 1% hits; in the data active = activation above about 30%; note: 0% is about no effect
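Inducible HEK293 T-REx D1 cells, force-coupled to calcium signalling, were plated at 4000 cells/well with tetracycline and held overnight at 30 C. After no-wash calcium dye loading, compound-evoked calcium rise over 180 s flagged agonists.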
DRD3 agonist – D3 dopamine receptor (human) agonism | P35462 | D3R DiscoveRx beta-arrestin cells, luminescence, 90 min | max activation, % | 410,000 compounds, 0.58% hits | AID 652048; in the data active = max activation above about 30%; note: 0% is about no effect
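Agonist mode: compounds and dopamine controls were applied to plated cells for 90 min at 37 degrees C after an overnight attachment at 1500 cells/well. Luminescent read-out followed 30 - 60 minutes at room temperature with DiscoveRx detection reagent.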
D1 potentiator – enhances dopamine response at the human D1 receptor; potentiation, % at 10 µM; P21728; 360,000 compounds, 0.036% hits; HEK293 TREx D1 cells, calcium flux, dopamine EC20 potentiation; in the data active = potentiation above about 30%; note: 0% is about no effect
Numbers without * were called inactive; ? = inconclusive; / = no result shown; ! = a repeat was not active. Most compounds without a hit are left out; they make up all but 6% or so of the library.

SMILES | BCR signal inh | D3 antag | D1 antagonist | D1 agonist | DRD3 agonist | D1 potentiator
Cc1cccc(-c2noc(CSc3nc(-c4ccc(F)cc4)cc(=O)[nH]3)n2)c1 | / | / | -3 | 0 | -7 | -1
C=CCc1ccccc1OCC(O)CN1CCN(c2ccc(C)cc2)CC1 (stereo not given) | ? | -59* | -50* | 1 | -30 | -12
COc1ccc(CC(=O)OCC(=O)N2CCN(S(=O)(=O)c3ccc(C)cc3C)CC2)cc1 | -1% | 16 | -90* | 5 | 3 | -6
Cc1ccc(-n2c(SCC(=O)N3CCOCC3)nc(O)c(Cc3ccccc3)c2=O)cc1 | 0% | -5 | -31* | 5 | 3 | -1
C=CCc1cc(Cl)ccc1OCCNCCOC | ? | -56* | -8 | 19 | -12 | -5
O=C(CNC(=O)c1ccc(F)cc1)N/N=C/c1cc(Br)ccc1OC(=O)/C=C/c1ccco1 | -2% | -27 | -45* | 4 | -16 | -15
OC[C@@H]1CN(Cc2ccc(F)cc2)C[C@H](n2cnc3c(N4CCOCC4)ncnc32)O1 | / | 0 | / | / | 4 | /
CCN1\C(=C/C=C/C=C/c2sc3ccccc3[n+]2CC)Sc2ccccc21 | / | / | / | / | -20 | /
Nc1nnc(CC(=O)N/N=C/c2cc([N+](=O)[O-])cc(Br)c2O)s1 | 0% | -109* | 7 | 6 | -19 | /
Oc1cccc(Nc2cc(-c3ccccc3)ncn2)c1 | / | / | 0 | 0 | -1 | -2
O=C(/C=C/c1ccccc1)Nc1cccnc1Oc1ccccc1F | ? | 5 | -39* | 9 | -5 | 0
COc1ccc(OC)c(/C=N/NC(=O)c2cc(-c3ccc(C)o3)nc3ccccc23)c1 | -10% | 20 | 10 | 1 | 37* | 0
CCOCCCNC(=S)NNC(=O)CCn1nc(C)c(Br)c1C | ? | -97* | / | -1 | -35 | 1
COc1cc(CNC(=O)C2CCCCN2S(=O)(=O)c2ccc(F)cc2)cc(OC)c1OC (stereo not given) | / | / | 7 | 2 | 5 | -3
O=C(C#Cc1ccccc1)c1ccc([N+](=O)[O-])cc1 | ? | -72* | -18 | 4 | -18 | -2
Cc1csc2nc(-c3cccc(NC(=O)c4c(F)cccc4F)c3)cn12 | / | / | 17 | -1 | -8 | 3
COc1cc2c(cc1OC)C(COc1ccccc1OC)N(C(=O)C(C)(C)C)CC2 (stereo not given) | -11% | 13 | 2 | -1 | -6 | -6
CC(C)c1ccc(CNc2c([N+](=O)[O-])c(=O)oc3ccccc23)cc1 | 0% | -28 | -34* | 27 | -10 | -3
CCOC(=O)/C(C#N)=C1/SC(CC)C(=O)N1c1ccc(C)cc1 (stereo not given) | 0% | -57* | -5 | 2 | 11 | -4
O=C(NCCC1=CCCCC1)C1CCC(CNc2nc(=S)[nH]c3ccccc23)CC1 (stereo not given) | -5% | -83* | 9 | 1 | -13 | 1
S=c1[nH]nc(-c2ccco2)n1Cc1ccccc1 | -7% | -81* | -7 | 9 | -2 | -3
CC(=O)Nc1ccc(Nc2nc3ccccc3nc2NS(=O)(=O)c2ccc(Cl)c([N+](=O)[O-])c2)cc1 | / | -91* | / | / | 3 | /
CCC(=O)N1CCCc2cc(S(=O)(=O)N3CCC(C(=O)Nc4ccc(C#N)cc4)CC3)ccc21 | / | / | -59* | 0 | 9 | -7
CCc1ccc(N(C(=O)c2csnn2)C(C(=O)NC(C)(C)CC)c2ccccn2)cc1 (stereo not given) | 0% | -8 | -66* | 1 | 2 | -5
Cc1ccc2nc(-c3ccc(NC(=O)CN4CCN(C(=O)c5ccco5)CC4)cc3)sc2c1 | 10% | 1 | -4 | 5 | 36* | -2
CCCCCn1c(C(C)NC(=O)CCC)nc2ccccc21 (stereo not given) | 1% | 16 | -30* | 0 | 1 | -5
